Screening results from PubChem BioAssay.
The list is not random: actives were taken first. Their share in the collection is about 12%.
USP30 block = blocks human USP30 ubiquitin-rhodamine cleavage; 5.3% of 47,000 active; purified USP30, Ub-rhodamine cleavage fluorescence; inhibition, % at 25 µM; AID 1645860; Q70CQ3
Target sequence (Q70CQ3 whole entry, looked up): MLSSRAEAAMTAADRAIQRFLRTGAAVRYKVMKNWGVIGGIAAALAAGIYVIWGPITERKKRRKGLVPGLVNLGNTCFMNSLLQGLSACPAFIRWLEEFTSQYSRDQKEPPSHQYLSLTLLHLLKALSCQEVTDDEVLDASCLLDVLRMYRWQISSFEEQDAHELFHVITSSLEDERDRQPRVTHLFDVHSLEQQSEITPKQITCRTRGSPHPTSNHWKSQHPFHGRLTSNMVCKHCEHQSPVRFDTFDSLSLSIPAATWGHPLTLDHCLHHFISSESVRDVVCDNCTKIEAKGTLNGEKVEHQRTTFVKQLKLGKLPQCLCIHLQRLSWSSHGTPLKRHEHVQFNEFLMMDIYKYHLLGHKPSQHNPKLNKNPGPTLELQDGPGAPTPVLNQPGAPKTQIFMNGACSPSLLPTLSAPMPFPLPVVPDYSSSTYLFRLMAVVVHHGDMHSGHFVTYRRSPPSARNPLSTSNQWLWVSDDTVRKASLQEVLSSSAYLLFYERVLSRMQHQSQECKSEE
USP17 block = human USP17-like deubiquitinase inhibition; A8MUK1; purified USP17, Ub-rhodamine cleavage fluorescence, 3 h; inhibition, % at 50 µM; 6.5% of 47,000 active; AID 1645855
USP8 inh = blocks human USP8 ubiquitin-rhodamine cleavage | P40818 | purified USP8, Ub-rhodamine cleavage fluorescence, 30 min | inhibition, % at 20 µM | 4.2% of 47,000 active
An asterisk follows results filed as active. Rule as the data show it: active = inhibition above about 30%; inactive = the rest.

CC(=O)N1CCCc2ccc(NC(=O)C(=O)NCCc3c[nH]c4ccccc34)cc21 was read as USP30 block -153.5, USP17 block 22.2 and USP8 inh 1.4.
`CC(C)NS(=O)(=O)c1cccc2c(NC(=O)C(Cc3ccccc3)NC(=O)c3ccccc3)cccc12` (configuration not stated) gave USP30 block 79.4*, USP17 block 6.2 and USP8 inh 23.8.
For CC1CCc2c(sc(N)c2C(=O)NC2CCCC2)C1 (configuration not stated) the results were USP30 block -243.1, USP17 block -31.8 and USP8 inh 37.1*.
`COc1ccc(C(=O)O)cc1S(=O)(=O)Nc1ccccc1Cc1ccccc1` gave USP30 block 28.1, USP17 block 25.8 and USP8 inh 21.3.
CCC(C(=O)Nc1cc(-c2ccccn2)no1)c1ccccc1 (configuration not stated) was read as USP30 block -4.3, USP17 block -19.6 and USP8 inh -0.7.
Screening CCc1ccc(OCCn2c(CCNC(=O)C3CCCCC3)nc3ccccc32)cc1 returned USP30 block 27.5, USP17 block 5.8 and USP8 inh 69.4*.
CN1CCN(c2ccccc2NC(=O)c2cc3c(s2)-c2ccccc2SC3)CC1 was read as USP30 block -2.1, USP17 block -1.5 and USP8 inh 9.3.
COc1ccc(CCNC(=O)CSc2nc3c(cnn3-c3ccc(C)cc3)c(=O)[nH]2)cc1OC was read as USP30 block 19.5, USP17 block -0.2 and USP8 inh -3.2.
CSc1ccc(CNC(=O)CC2CCN(S(=O)(=O)c3ccc(C)cc3)CC2)cc1 was read as USP30 block 50.3*, USP17 block 20.6 and USP8 inh 22.0.
Screening O=C(Cc1ccc(O)cc1)N1CCC2(CC1)C(=O)NCN2C(=O)Cc1ccccc1 returned USP30 block 15.8, USP17 block 7.7 and USP8 inh 16.8.
CCOC(=O)N1CCC(NC(=O)c2cn(-c3ccc(F)cc3)nn2)CC1 was read as USP30 block 1.5, USP17 block -15.8 and USP8 inh 1.1.
Screening CC(=O)N1C[C@@H]2C[C@@]3(C)[C@H](CCCC[C@@H]13)N2C(=O)c1cc(C)nc2onc(C)c12 returned USP30 block -18.3, USP17 block -35.5 and USP8 inh 16.7.
Cc1ccccc1-n1nnnc1-c1ccc2ccccc2n1 was read as USP30 block 3.6, USP17 block 0.9 and USP8 inh -13.2.
For Cc1ccc(S(=O)(=O)N2CCN(c3c(C)n(C)c(=O)n(C)c3=O)CC2)c(C)c1 the results were USP30 block 15.7, USP17 block 11.0 and USP8 inh 12.9.
Screening O=C(Nc1ccc2sccc2c1)c1ccc(S(=O)(=O)N2CCOCC2)cc1 returned USP30 block 27.9 and USP8 inh 8.8.
Screening Cc1ccc(-c2nccn3cc(C(=O)NCCc4ccccn4)nc23)cc1 returned USP30 block -27.2, USP17 block -16.5 and USP8 inh -10.4.
COc1ccc(C2CC(=O)C3=C(C2)Nc2ccccc2N(C(=O)c2ccccc2)C3c2ccc(C(C)(C)C)cc2)cc1 (configuration not stated) was read as USP30 block -0.2, USP17 block -3.0 and USP8 inh 7.1.
For Cc1ccc2c(c1)n(S(=O)(=O)c1ccc(F)cc1)c(=O)n2S(=O)(=O)c1ccc(F)cc1 the results were USP30 block 34.8*, USP17 block 33.0* and USP8 inh 26.0.
Screening COc1ccc(NC(=O)N2CCC3(CC2)Nc2ccccc2-n2cccc23)c(OC)c1 returned USP30 block 3.2, USP17 block 4.0 and USP8 inh 15.0.
Screening Cc1nn2c(nc(NC3CCCc4ccccc43)c3ccccc32)c1Cl (configuration not stated) returned USP30 block 15.9, USP17 block 13.0 and USP8 inh 16.2.
For CCn1c(=O)c2cc(C(=O)Nc3ccc(OC)c(OC)c3)nn2c2ccccc21 the results were USP30 block -5.7, USP17 block -11.0 and USP8 inh -56.5.
For Cc1cc2c3c([nH]c2cc1S(=O)(=O)N1CCCCC1C)CC(C)(C)CC3=O (configuration not stated) the results were USP30 block 5.4, USP17 block 2.9 and USP8 inh 13.7.
For Cc1nc2sc3c(NCC(C)C)ncnc3c2c2c1COC(C)(C)C2 the results were USP30 block 17.8, USP17 block 42.7* and USP8 inh -5.0.
Screening Cc1cc(OCC(=O)Nc2ccc3c(c2)NC(=O)CO3)ccc1Cl returned USP30 block 14.3, USP17 block 10.5 and USP8 inh 53.3*.
For COc1ccc(Nc2nc(NCc3ccccc3)nc3c2cnn3C)cc1 the results were USP30 block 27.7, USP17 block 31.9* and USP8 inh 0.3.
`C[C@@H](NC(=O)c1ccc2c(c1)OCO2)c1nc2cc(-c3ccccc3F)ncn2n1` gave USP30 block 15.2, USP17 block 17.2 and USP8 inh 2.4.
For COC(=O)N1CCC2(CC1)NC(=O)c1ccccc12 the results were USP30 block 8.6, USP17 block 0.0 and USP8 inh -9.3.
Cc1ccc(Nc2nc3c(S(=O)(=O)c4ccc(C(C)C)cc4)nnn3c3ccccc23)cc1 was read as USP30 block 5.7, USP17 block 21.0 and USP8 inh 4.0.
Cc1ccccc1CNC(=O)C1CCN(c2cnc(N3CCOCC3)nc2)CC1 was read as USP30 block -11.7, USP17 block -10.7 and USP8 inh -28.6.
O=C(NCc1ccc(F)cc1)N1CCc2ccccc2C1 was read as USP30 block 21.8, USP17 block 17.2 and USP8 inh 21.7.
Screening COc1ccc(CC(=O)NCc2ccc3[nH]c(C)cc3c2)cc1 returned USP30 block -49.6, USP17 block 56.3* and USP8 inh 13.6.
`COc1cc2c(cc1OC)C(COc1cc(C)cc(C)c1)NCC2` (configuration not stated) gave USP30 block -203.9, USP17 block 0.5 and USP8 inh 64.9*.
`Cc1ccc(NC(=O)Cn2nc3ccc(C(=O)NCc4ccccc4)cn3c2=O)cc1F` gave USP30 block -14.2, USP17 block 71.8* and USP8 inh 41.1*.
Cc1cc2n(n1)CCCN2C(=O)CCC(=O)N1CCN(c2cccc(C)c2C)CC1 was read as USP30 block 3.1, USP17 block -3.7 and USP8 inh -47.6.
`O=C(NC1CCCC1)c1ccc2noc(-c3ccc(Cl)cc3)c2c1` gave USP30 block -35.5, USP17 block 39.2* and USP8 inh -0.6.
`Cc1c(Cl)cccc1NC(=O)Cn1c(=O)c2ccccc2n2nncc12` gave USP30 block -109.4, USP17 block 50.4* and USP8 inh -6.3.
For O=C(Nc1nc2c(Cl)c(Cl)ccc2s1)c1ccncc1 the results were USP30 block -14.0, USP17 block 8.0 and USP8 inh 21.4.
Screening Fc1ccccc1Cc1cnc(C2CCCN(Cc3cscn3)C2)o1 (configuration not stated) returned USP17 block -7.4 and USP8 inh -2.8.
For O=C(NCCCN1CCOCC1)C1CCCN(c2ncnc3nc[nH]c23)C1 (configuration not stated) the results were USP30 block 22.7, USP17 block 15.5 and USP8 inh 0.8.
CCc1cnc(N2CCC3(CC2)OC(C(=O)N2CCOCC2)Cn2ccnc23)nc1 (configuration not stated) was read as USP30 block -6.9, USP17 block -13.2 and USP8 inh -16.9.
